Assay outcomes from PubChem BioAssay.
Rows were chosen to be rich in hits. Some 12% of all compounds tested hit in one or more screens of this group.
JMJD2A Tudor inh – blocks the human JMJD2A Tudor domain; O75164; AlphaScreen JMJD2A-Tudor / H3K4me3 peptide binding; Potency, µM (highest dose often 114 µM), for inactives: at the top dose activity change, negative = inhibition, usual class: inhibitors; 4.4% of 390,000 active; AID 504339; further: on the % scale 0 is the no-effect control and ±100 the full control effect; nearly all actives have a fitted effect of over 50% in size
L3MBTL1 inh – inhibitors of human L3MBTL1; AlphaScreen L3MBTL1–H3K9me1 peptide binding; Potency, µM (titrated, usually from 57.1 µM), inactives show at the top dose activity, negative = inhibition, usual class: inhibitors; 0.66% of 230,000 active; further: on the % scale 0 is the no-effect control and ±100 the full control effect; nearly all actives have a fitted effect of over 60% in size
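Displacement of a biotinylated histone H3(1-15) peptide monomethylated at Lys9 (75 nM) from L3MBTL1 (50 nM) was measured by AlphaScreen after a 30 min room-temperature compound incubation; cefsulodin titration served as intraplate control.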
G9a block – blocks human histone lysine methyltransferase G9a | Potency, µM (top dose mostly 102 µM), inactives show at the highest dose activity, negative = inhibition, actives largely listed as inhibitors | Q96KQ7 | AID 504332 | 8.8% of 350,000 active | G9a H3K9 monomethylation, AlphaScreen, 2 h; further: on the % scale 0 is the no-effect control and ±100 the full control effect; nearly all actives have a fitted effect of over 75% in size
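Enzyme 20 nM + cpd, 15 min RT; add b-H3K9 pep 500 nM / SAM 20 uM; 2 h RT; anti-H3K9me1 Ab 0.5 ug/mL + SA donor / anti-rabbit acceptor beads 20 ug/mL each, 10 min; AlphaScreen read.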
Sfp PPTase inh – Sfp phosphopantetheinyl transferase inhibition; Potency, µM, for inactives: largest response in the series, negative = inhibition, hits mostly inhibitors; AID 1490; 3.5% of 310,000 active; Biochemical Sfp PPTase activity, qHTS;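 further: the enzyme is Sfp with the accession as filed and its product quenches rhodamine fluorescence; 0% = enzyme reaction without inhibitor and -100% = no enzyme wells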
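Buffer: 50 mM Hepes-Na pH 7.6, 10 mM MgCl2, 0.01% Nonidet P-40, 0.01% BSA. Enzyme 15 nM, pre-exposed to compound 15 min; substrates then added and fluorescence change tracked over 30 min.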
HP1b chromo inh – blocks HP1-beta chromodomain binding to methylated histone tails; P83916; AlphaScreen HP1-beta / biotin-H3K9me3 peptide binding; Potency, µM (doses to about 114 µM), for the others: top-dose activity change, negative = inhibition, most hits filed as inhibitors; 0.56% of 390,000 active; AID 540317; further: nearly all actives have a fitted effect of over 70% in size
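Compound inhibition of the preformed complex between 50 nM HP1-beta and 50 nM biotinylated H3K9me3 peptide was read by AlphaScreen. Buffer was PBS pH 7.4 with 0.01% Tween-20. Incubations ran 30 min at room temperature, with 10 ug/mL donor/acceptor beads.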
BAZ2B block – inhibitors of human BAZ2B bromodomain; AlphaScreen BAZ2B-H3K14Ac peptide displacement; 4.4% of 360,000 active; Q9UIF8; Potency, µM (doses to about 114 µM), for the others: top-dose activity change, negative = inhibition, usual class: inhibitors; further: on the % scale 0 is the no-effect control and ±100 the full control effect; nearly all actives have a fitted effect of over 60% in size
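BAZ2B (50 nM) with biotin-H3(5-23)K14Ac peptide (50 nM) in PBS pH 7.4, 0.01% Tween-20, preformed 30 min, then compound 30 min at room temperature; top concentration 110uM. AlphaScreen streptavidin donor/nickel chelate acceptor beads (10 ug/mL final), 20 min dark, signal read.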
* = called active by the depositor; ? = inconclusive; nt = no result given; [ ] = dose if it differs, or a comment. The call rests on the fitted dose curve; in most records, active means well fitted curve in the direction sought with a large enough effect; inconclusive means small, poorly fitted or top-dose-only effect, or another doubt; inactive means no such curve, though single readings can be large; an effect the other way counts as inactive or inconclusive. Potency means the concentration at half of the fitted maximal effect.

SMILES	JMJD2A Tudor inh	L3MBTL1 inh	G9a block	Sfp PPTase inh	HP1b chromo inh	BAZ2B block
CCCN(C(=O)COC(=O)c1cc(CC)c(C)s1)c1c(N)n(Cc2ccccc2)c(=O)[nH]c1=O	-32%	?	50µM*	nt	-3%	?
CC1OC(Oc2c(-c3cc(O)c(O)c(O)c3)oc3cc(O)cc(O)c3c2=O)C(O)C(O)C1O (centres undefined)	?	?	40µM*	7.9µM*	-22%	-24%
Cc1ccc(Cl)cc1NC(=O)Cn1c(=O)n(C(C)C)c(=O)c2oc3ccccc3c21	-17%	nt	3%[59 µM]	nt	24%	-5%
C=CCn1c(C(C)NC(=O)c2cccc(C)c2)n[nH]c1=S (centres undefined)	18µM*	3%	28µM*	11%	39%	-4%
CN1C(=O)C(N=Nc2ccc([N+](=O)[O-])cc2)SC1=S (centres undefined)	22µM*	nt	nt	nt	?	nt
COc1ccccc1NC(=O)CN1CCCCC1	-9%	nt	-5%[12.7 µM]	19%	5%	10%
COc1cc2nc(NC(=O)c3ccc(S(=O)(=O)N4CCc5ccccc54)cc3)sc2cc1OC	-31%	nt	6%[59 µM]	nt	5%[57 µM]	-15%
Cc1cc2c(s1)c1cnn(Cc3ccc(OC(F)F)cc3)c(=O)c1n2C	5%	nt	nt	nt	nt	nt
COc1ccccc1-c1nc2ccccc2c(=O)n1O	-22%	nt	35µM*	-19%	-13%	?
CCCCOC(=O)/C=C\C(=O)OCCCC	5%	nt	24%[59 µM]	-2%	55%	-8%
Cc1ccc(-n2ncc(C(=O)N3CCN(c4cccc(C)c4C)CC3)c2C2CCNCC2)c(C)c1	?	nt	?	nt	-12%	1%[57.1 µM]
Cc1ccc(Cl)cc1N1CCN(Cc2nc3ccsc3c(=O)[nH]2)CC1	-25%[11.4 µM]	nt	2.8µM*	3%	-17%	-37%
CSc1nc2nc3c(cc2c(=O)n1-c1ccc(C)cc1)COC(C)(C)C3	-17%	-2%	?	-6%	23%	-1%
Cc1ccc(NC(=O)CN2C(=O)/C(=C3\SC(=S)N(C4CCS(=O)(=O)C4)C3=O)c3ccccc32)cc1 (centres undefined)	-13%	0%	50µM*	-3%	-3%	5%
Cc1cccc([C@@H]2C[C@H]3CN(Cc4cccc(Cl)c4)C(=O)[C@]34CCCN24)n1	-2%	-1%	40µM*	-7%	18%	-21%
O=C(CSc1ccc(Cl)cc1)Nc1nnc(-c2cccc([N+](=O)[O-])c2)s1	-10%	3%	40µM*	-21%	56%	-8%
CC(=O)N/C(=N\c1nc(C)cc(C)n1)Nc1ccc2ccccc2c1	-3%	-1%	79µM*	-2%	44%	-22%
CC(C)C(NS(=O)(=O)c1ccc2c(c1)oc(=O)n2C)C(=O)NCc1ccccc1 (centres undefined)	6%	nt	6%[59 µM]	nt	32%	-12%
CCc1c(C)sc(NC(=O)C2CC2c2ccccc2)c1C(N)=O (centres undefined)	-31%	-7%	14µM*	-4%	0%	-5%
Cc1nnc(N/N=C/c2ccc(-c3ccc(Br)cc3)o2)n1N	-30%	-23%	-46%	56µM*	-14%	nt
Cc1ccc(N=C2C(=O)Nc3c(C)cccc32)cc1	-9%	-4%	14%	2%	25%	-35%
O=C1Nc2ccccc2Nc2ncccc21	-5%	-1%	?	17%	44%	-30%
O=C(COc1ccccc1[N+](=O)[O-])N/N=C/c1cccs1	-13%	-2%	11%[59 µM]	7%	19%	-1%
CCOc1ccc(NC2CCCCC2NS(=O)(=O)c2ccccc2)cc1 (centres undefined)	56µM*	nt	?	8%	?	45µM*
O=C(O)Cn1ccc2ccccc21	-16%	nt	23%[12.7 µM]	-18%	33%	-15%
COc1ccc(NC(=S)N/C(=N/S(=O)(=O)c2ccc(C)cc2)c2ccccc2)cc1	-6%	-4%	?	50µM*	3%	-17%
CC(=O)OC(C)[C@H]1CC[C@H]2[C@@H]3CC[C@H]4C[C@@H](OC(C)=O)CC[C@]4(C)C3=CC[C@]12C (some centres undefined)	-4%	-5%	15%[2.33 µM]	nt	23%	12%
O=C(COC(=O)c1ccc(S(=O)(=O)C(F)F)cc1)NC(=O)NC1CCCCC1	-17%	0%	-30%	nt	14%	7%
CCc1ccccc1NCC(=O)Nc1ccccc1C(=O)OC	1%	5%	8%	3%	33%	2%
